# Bioassay records (PubChem)
# The list is not random: actives were taken first. Their share in the collection is about 7.3%.
# NPC1 promoter act: NPC1 promoter activation; Huh7 NPC1 promoter luciferase reporter, 24 h; Potency, µM (titrated, usually from 9.22 µM), most hits filed as activators; 320,000 compounds, 2.4% hits; note: nearly all actives have a fitted effect of over 60% in size
#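 Luciferase expression driven by the NPC1 promoter was measured in stably transfected Huh7 cells after a 24 h compound incubation, using a luciferase reagent and a luminescence read.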
# FLuc counter: inhibits or activates purified firefly luciferase, miR-21 counter-screen; purified FLuc, Km substrates, luminescence inhibition; 360,000 compounds, 6.9% hits; Potency, µM (titrated, usually from 57.5 µM), usual class: inhibitors; note: nearly all actives have a fitted effect of over 55% in size
# Target sequence (P08659 whole entry, looked up): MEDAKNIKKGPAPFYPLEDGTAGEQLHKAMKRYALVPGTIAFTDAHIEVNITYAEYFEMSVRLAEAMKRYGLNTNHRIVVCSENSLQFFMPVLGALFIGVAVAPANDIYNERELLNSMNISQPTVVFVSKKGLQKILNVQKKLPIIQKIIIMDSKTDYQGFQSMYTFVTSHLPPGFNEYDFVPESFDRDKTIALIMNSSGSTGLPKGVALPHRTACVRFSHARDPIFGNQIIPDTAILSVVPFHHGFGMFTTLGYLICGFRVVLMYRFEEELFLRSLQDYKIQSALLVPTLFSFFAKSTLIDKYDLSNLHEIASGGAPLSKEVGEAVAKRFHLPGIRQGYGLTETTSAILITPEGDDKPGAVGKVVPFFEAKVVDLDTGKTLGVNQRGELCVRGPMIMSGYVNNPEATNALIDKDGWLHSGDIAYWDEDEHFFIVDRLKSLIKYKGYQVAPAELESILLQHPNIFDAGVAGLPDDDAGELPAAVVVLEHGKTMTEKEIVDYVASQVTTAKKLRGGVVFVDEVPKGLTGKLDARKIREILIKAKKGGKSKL
#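 Purified P. pyralis luciferase, 10 nM final, with Km-level 10 uM D-luciferin and 10 uM ATP in 50 mM Tris acetate pH 7.5, 10 mM Mg acetate, 0.01% Tween-20, 0.05% BSA; 6-point qHTS titration about 60 µM downward; luminescence read.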
# Luc counter: Kinase-Glo luciferase inhibition (counter-screen); Potency, µM (titrated, usually from 38.3 µM), hits mostly inhibitors; Kinase-Glo luciferase, ATP luminescence, 8 min; Q27757; 200,000 compounds, 0.28% hits; AID 1379; note: nearly all actives have a fitted effect of over 60% in size
#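 Compounds were added to a substrate mix at pH 7.2 (50 mM imidazole, 10 uM ATP, within the enzyme's linear range), followed by Kinase-Glo detection reagent; luminescence was measured after 8 minutes at ambient temperature.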
# Rab9 promoter act: activates the Rab9 promoter; Huh7 Rab9 promoter-luciferase reporter, luminescence, 24 h; Potency, µM (top dose mostly 9.22 µM), usual class: activators; 320,000 compounds, 2.8% hits; note: nearly all actives have a fitted effect of over 60% in size
#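 Promoter activation is measured as luciferase luminescence in Huh7 cells stably transfected with a Rab9 promoter–luciferase construct, following 24 h compound exposure at 37 °C and 10 min reagent incubation at ambient temperature.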
# SMN2 splice enh: enhancers of SMN2 splice variant expression. HEK293 SMN2-luciferase splicing reporter, luminescence, 30-36 h. Potency, µM (series often up to 46.1 µM), most hits filed as activators. 210,000 compounds, 2.8% hits; note: nearly all actives have a fitted effect of over 55% in size
#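 HEK293 cells carry an SMN2 […]–luciferase reporter in which exon 7 inclusion puts luciferase in frame. Cells were plated 10-12 h before compound addition, then incubated 30-36 h at 37C. ONE-Glo luminescence was read; sodium butyrate at 4.5 mM final served as control.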
# Hits are given with their value; . = inactive; ? = inconclusive; / = not tested or not shown; [ ] = another dose, or the depositor's remark. Calls come from the whole dose curve; as a rule, active = well fitted curve in the direction sought with a large enough effect; inconclusive = small, poorly fitted or top-dose-only effect, or another doubt; inactive = no such curve, though single readings can be large; an effect the other way counts as inactive or inconclusive.
SMILES,NPC1 promoter act,FLuc counter,Luc counter,Rab9 promoter act,SMN2 splice enh
O=C(c1cc2cc([N+](=O)[O-])ccc2oc1=O)n1cccn1,.,.,.,3.98µM,.
CCOC(=O)c1ccc(NC(=O)Nc2ccc(F)cc2)cc1,.,11µM,.,.,.
O=C(Nc1cccc(C(F)(F)F)c1)Nc1ccc2snnc2c1,/,.,/,/,.
COc1cc(OC)c(NC(=O)N2CCOc3ccc(C)cc32)cc1Cl,/,.,/,/,/
Cn1cccc1/C=C1\SC(=O)N(c2ccccc2)C1=O,2µM,2.4µM,.,0.71µM,11µM
O=C(Nc1cccc(-c2nc3cc(Cl)ccc3o2)c1)C1CCCO1 (configuration not stated),.,.[2.3 µM],.,.,25.1µM
O=C(Nc1ccc2oc(-c3ccc4ccccc4c3)nc2c1)c1ccc2c(c1)OCCO2,?,.,.,?,.
COc1ccc(C2=C(N3CCN(c4cccc(C)c4)C(C)C3)c3ccccc3C2=O)cc1 (configuration not stated),/,.,/,/,.
Cc1ccc(CN(CC(=O)NC2CCCC2)C(=O)CSc2nnc(COc3ccccc3)o2)cc1,.,.,.,.,.
Cc1ccc(-n2c(C)csc2=N)cc1,3.2µM,5.4µM,.,2µM,11µM
Cc1ccc(OCCNC(=O)c2cccc(S(=O)(=O)NCc3ccccc3)c2)cc1,.,.,/,.,/
Cc1ccc(-n2ncc3c(NC4CCCCC4)ncnc32)cc1Cl,/,1.1µM,/,/,/
Cc1cccc(NC(=O)c2cccnc2)c1C,.,.,/,.,/
Cc1ccc(NC(=O)N2CCC(CN3CCCC3)CC2)c(C)c1,/,.,/,/,/
CCCCC(CC)CNC(=O)c1ccc2c(=O)n(Cc3ccc(OC)cc3)c(=O)[nH]c2c1 (configuration not stated),/,.,/,/,.
Cc1nc(-c2ccc([N+](=O)[O-])cc2)nc2[nH]ccc(=O)c12,1.1µM,5.4µM,/,1.1µM,/
CCn1c(SCC(=O)Nc2ccc3c(c2)OCCO3)nnc1C1CC1,.,15µM,/,.,/
COc1ccc(C(=O)n2nc(-c3cccnc3)nc2NCc2ccccc2)cc1OC,/,?,/,/,.
CCOC(=O)c1sc(=NC(=O)c2cc(OC)c(OC)c(OC)c2)n(C)c1C,.,.,.,.,.
O=C(Nc1ccc(NC(=O)c2ccco2)cc1)c1ccc2c(c1)OCCO2,.,?,.,.,.
C/C(=N/Nc1nc(C)c(C)s1)c1cccc([N+](=O)[O-])c1,?,12µM,/,?,/
CC(=O)CCc1ccc(OCCCOc2cccc3cccnc23)cc1,.,21µM,/,.,/
O=C(c1cc(-c2ccccc2)nc2ccccc12)N1N=C(C(F)F)CC1(O)C(F)F (configuration not stated),.,.,.,.,.
NC(=O)c1c(NC(=O)c2ccccc2)sc2c1CCc1ccccc1-2,4.5µM,2.1µM,.,3.5µM,?
O=C(/C=C/c1cccs1)Nc1scc(-c2ccccc2)c1C(=O)O,1.4µM,3.8µM,.,1.1µM,11µM
SMILES,NPC1 promoter act,FLuc counter,Luc counter,Rab9 promoter act,SMN2 splice enh
Cc1ccc(CNC(=O)c2ccc3c(c2)c(C)c(C)n3Cc2ccc(Cl)cc2)o1,/,.,/,/,/
COCCn1c(=O)[nH]c2cc(C(=O)NCc3ccccc3Cl)ccc2c1=O,/,.,/,/,4µM
CCN(CC)C(=O)c1sc2c(c1C)c(=O)n(Cc1ccccc1)c(=O)n2Cc1c(C)cc(C)cc1C,/,.,/,/,/
Cc1cccc(-c2nnc(-c3ccccc3)o2)c1,?,9.5µM,.,?,11µM
NC(=O)C1CCN(C(=O)c2cc3c(s2)CCCC3)CC1,1.8µM,.,/,1.4µM,/
COc1cccc(CSc2nc3ccccc3[nH]2)c1,3.55µM,4.26µM,.,1µM,15.8µM
CCOc1ccccc1OCC(=O)Nc1cccc(S(=O)(=O)NC2=NCCCCC2)c1,.,.,/,.,/
Oc1ccc(-c2csc(Nc3ncccn3)n2)c(O)c1,3.16µM,3.01µM,.,1.12µM,11.2µM
Cc1nc(C)c(C(=O)Nc2nc3c(C)cccc3s2)o1,.,?,/,.,/
O=C(Nc1nnc(SCC(=O)N2CCCCC2)s1)c1ccc(F)cc1F,.,8.5µM,/,.,/
CS(=O)(=O)N1CCc2cc(NC(=O)c3ccc(Cl)cc3Cl)ccc21,.,19µM,.,.,.
CN(C)CCCSc1nc2ccccc2[nH]1,/,/,.[7.66 µM],/,.[9.22 µM]
COC(=O)c1sccc1NC(=O)Nc1ccccc1C,.,.,/,.,/
Cc1ccc(C)c(N2CCN(C(=O)CCC(=O)Nc3ccc4nc(N5CCCCC5)cc(C)c4c3)CC2)c1,/,?,/,/,.
CCCCCCc1cc2cc(C(=O)NC)c(=N)oc2cc1O,.,.,.,.,.
CCOc1ccc(N/C=C/C(=O)c2ccc(OC)cc2)c([N+](=O)[O-])c1,0.4µM,0.85µM,?,1.1µM,.
COc1ccc2c(C)nc(Nc3nc(C)c(C)c(=O)[nH]3)nc2c1,?,9.5µM,.,?,.
Cc1ccccc1SCCNC(=O)c1ccccc1Br,.,24µM,.,?,.
COc1cc(OC)cc(C(=O)N2CCN(C(=O)COc3ccccc3)CC2)c1,/,.,/,/,.
Cc1cc(C(=O)OCC(=O)c2ccccc2)c2ccccc2n1,.,?,/,.,/
CC(C)c1ccc2nc(N)sc2c1,1.6µM,6.7µM,.,2µM,13µM
CCn1c(CN2CCCCC2)nc2cc(NC(=O)c3cccc([N+](=O)[O-])c3)ccc21,/,.,/,/,/
CSc1ncccc1C(=O)OCC(=O)c1ccc(Br)s1,.,12µM,.,.,.
CCN(Cc1ccccc1)S(=O)(=O)c1cc(Br)cc2c1N(C(=O)C1CC1)CC2,/,.,/,/,.
CCOc1ccc(/C=N/Nc2ccccc2)cc1,.,?,/,.,/
SMILES,NPC1 promoter act,FLuc counter,Luc counter,Rab9 promoter act,SMN2 splice enh
CCOC(=O)c1c(-c2ccc(C)cc2)csc1NC(=O)c1nc(SC(C)C)ncc1Cl,/,.,/,/,.
O=C(NCc1cccs1)Nc1cccs1,.,?,.,.,.
CCCCCCCCCCCCCCCC(=O)NCC(=O)O,/,/,.,/,.
COc1ccccc1C(=O)Nc1nnc(-c2ccc(F)cc2)s1,3.2µM,4.8µM,/,4.5µM,/
Cc1ccc(N(CC(=O)Nc2ccc(-c3nc4ccc(C)cc4s3)cc2)S(C)(=O)=O)cc1,?,7.57µM,.,?,.
COCCNC(=O)CSc1nc(-c2cc(OC)c(OC)c(OC)c2)[nH]c1-c1ccc(Cl)cc1,/,.,/,/,.
Cc1ccc(CNC(=O)CSc2n[nH]c(-c3ccc(F)cc3)n2)cc1,/,.,/,/,/
CCCOc1ccc(/C=N/Nc2ccccc2[N+](=O)[O-])c(OCCC)c1,.,?,.,.,.
COC(=O)CNC(=O)COC(=O)/C=C/c1ccccc1[N+](=O)[O-],.,.,.,.,.
CN(C)/C=C/C(=O)c1cnc(-c2cccc(Cl)c2)s1,3.2µM,12µM,.,1.3µM,14µM
Cc1ccc(C(=O)Nc2nc3ccc(S(C)(=O)=O)cc3s2)cc1C,.,.,/,.,/
CN(C)CC(C)(C)CNC(=O)c1ccc(Cc2nc3ccccc3[nH]2)cc1,/,/,.,/,/
Cc1ccc(N=Nc2ccc(O)c(/C=N\NC(=O)c3ccc(N)cc3)c2)cc1C,1.41µM,?,.,2.82µM,.
O=C(Nc1ccccc1C(=O)Nc1ccncc1)c1cccc([N+](=O)[O-])c1,2.82µM,0.0953µM,/,2.24µM,/
CCc1ccc(S(=O)(=O)c2c(C(=O)c3ccccc3)cnc3ccc(CC)cc23)cc1,/,.,/,/,.
Cc1ccccc1OCC(=O)Nc1cccc(S(=O)(=O)NC2=NCCC2)c1,.,2.1µM,/,.,/
Oc1ccc(NCc2ccc(OCc3ccccc3Cl)cc2)cc1,/,27µM,/,/,.
